ALDH1A1 block – ALDH1A1 (human) enzyme inhibition. P00352. Purified ALDH1A1, NADH fluorescence, propionaldehyde substrate. Potency, µM (titrated, usually from 75.3 µM), without a hit: at the top dose activity, negative = inhibition, hits mostly inhibitors. 220,000 tested, 7.3% active;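 also: potency is read from the fitted curve at half-maximal effect; plate controls were no enzyme wells and a reference inhibitor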
PNC inhibitor – perinucleolar compartment assembly inhibition. PC3M PTB-GFP, PNC prevalence imaging, 16 h; hits give low values. activity change (PNC), negative = inhibition, % at 10 µM. 140,000 tested, 3.1% active;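 active = readout at or below -70, meaning at least 70% loss of cells showing the perinucleolar compartment, a nuclear body marking cancer cells; inconclusive = readout between -30 and a set limit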;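 also: plate controls were DMSO wells for no effect and camptothecin positive control wells for full effect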
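Compounds are pinned in duplicate onto adhered PC3M cells stably expressing GFP-tagged PTB and incubated 16 h at 37 C. Cells are then fixed, nuclei stained with Hoechst, and PNC-positive cells counted.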
LMNA splice mod – modulators of lamin A splicing | HeLa LMNA splicing GFP/RFP minigene ratio, 48 h | Potency, µM (series often up to 46.1 µM), without a hit: at the top dose ratio change, negative = inhibition, actives largely listed as inhibitors | 200,000 tested, 0.01% active | AID 1487; active = well fitted inhibition curve with a large enough effect in the signal ratio, with a control signal flat, not every such curve was filed as active; inconclusive = small, poorly fitted or top-dose-only effect, or effect the other way, or a change in a side signal; the % refers to the signal ratio; also: potency is read from the fitted curve at half-maximal effect
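S3 HeLa cells stably expressing lamin A-EGFP splicing minigene plus DsRed2, 600 cells/well, 48 h compound exposure at 37C. Laser-scanning cytometry; analysed as GFP (500-530 nm)/RFP (575-640 nm) total intensity ratio; 0.5% DMSO vehicle.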
HPGD inh – blocks human HPGD enzyme activity. Potency, µM, for inactives: at the top dose activity change, negative = inhibition, hits mostly inhibitors. 150,000 tested, 4.3% active. P15428. purified HPGD, NADH fluorescence kinetic, PGE2 substrate; also: potency is read from the fitted curve at half-maximal effect
Target sequence (P15428 whole entry, looked up): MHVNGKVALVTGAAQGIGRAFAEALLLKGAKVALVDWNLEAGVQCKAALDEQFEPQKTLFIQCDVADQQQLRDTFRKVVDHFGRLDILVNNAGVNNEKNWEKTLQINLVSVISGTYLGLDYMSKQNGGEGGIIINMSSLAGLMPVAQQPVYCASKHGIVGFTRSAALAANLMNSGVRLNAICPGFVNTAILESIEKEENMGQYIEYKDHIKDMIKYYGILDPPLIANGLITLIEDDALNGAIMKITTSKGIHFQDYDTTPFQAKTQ
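NADH formation kinetics: reaction with 30 uM PGE2 and 1 mM NAD+ (final), 20 nM enzyme, Tris-HCl pH 8 with Tween 20, after 15 min compound preincubation at room temperature. Fluorescence change, last versus first of five reads.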
Luc counter – blocks Kinase-Glo luciferase, a counter-screen artifact; Q27757; Kinase-Glo luciferase, ATP luminescence, 8 min; Potency, µM (doses to about 38.3 µM), inactives show top-dose activity change, negative = inhibition, usual class: inhibitors; 200,000 tested, 0.28% active; active = well fitted inhibition curve with a large enough effect; inconclusive = small, poorly fitted or top-dose-only effect; also: potency is read from the fitted curve at half-maximal effect; nearly all actives have a fitted effect of over 60% in size
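Substrate mix (final 50 mM imidazole pH 7.2, 50 mM KCl, 7 mM MgCl2, 10 uM ATP, 0.01% Tween 20, 0.05% BSA) plus pin-tool compound, then Kinase-Glo detection mix; 8 min ambient, luminescence read.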
IMPase cell inh – cell-permeable inhibitors of inositol monophosphatase (IMPase) | P97697 | CHO-M1 cells, IP1 accumulation, HTRF TR-FRET ratio | inhibition (IP1 accumulation), % at 46.1 µM | 120,000 tested, under 10 active | AID 901; active = well fitted curve in the direction sought with a large enough effect in the signal ratio, not every such curve was filed as active; inconclusive = small, poorly fitted or top-dose-only effect, or a change in a side signal; inactive = no such curve, though single readings can be large or run the other way; the % refers to the signal ratio;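 also: cells stimulated with carbachol in lithium chloride buffer; plate controls were DMSO basal wells for no effect and reference inhibitor wells for full effect; higher means more IMPase inhibition seen as more IP1 and lower FRET ratio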
Target sequence (P97697 whole entry, looked up): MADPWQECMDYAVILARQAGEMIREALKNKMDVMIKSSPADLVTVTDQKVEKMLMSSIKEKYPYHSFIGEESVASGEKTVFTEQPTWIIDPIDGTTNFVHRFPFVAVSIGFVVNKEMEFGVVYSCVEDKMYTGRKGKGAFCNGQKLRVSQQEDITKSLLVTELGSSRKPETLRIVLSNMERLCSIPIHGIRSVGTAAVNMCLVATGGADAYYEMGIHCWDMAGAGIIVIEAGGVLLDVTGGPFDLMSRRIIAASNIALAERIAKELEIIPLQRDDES
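Cellular IMPase inhibition is scored as a rise in cytosolic IP1, detected by competitive TR-FRET between d2-labelled IP1 and a europium anti-IP1 antibody. M1-expressing CHO cells were stimulated with carbachol for 30 min at 37C, with lithium (50 mM LiCl) present in the buffer.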
Numbers without * were called inactive; ? = inconclusive; . = not tested or not shown; ! = not active in a repeat; [ ] = another dose, or the depositor's remark. Most compounds without a hit are left out; they make up all but 10% or so of the library. Unless noted, calls follow the shape of the dose curve; as a rule, active = well fitted inhibition curve with a large enough effect (not every such curve was filed as active); inconclusive = small, poorly fitted or top-dose-only effect, or another doubt; inactive = no such curve, though single readings can be large or run the other way. Unless noted, % is scaled to controls: 0 for no effect and ±100 for the full control effect.

SMILES	ALDH1A1 block	PNC inhibitor	LMNA splice mod	HPGD inh	Luc counter	IMPase cell inh
Cc1cccc(CNC(=O)CCn2c(=O)c3cccn3c3ccc(F)cc32)c1	.	.	2%[46 µM]	.	.	.
COc1cc(NS(=O)(=O)c2ccc(NC(=S)NC(=O)c3cccs3)cc2)nc(OC)n1	?	?	-2%	-11%	4%	2
O=C(/C=C/c1ccc(O)c(O)c1)OC(Cc1ccc(O)c(O)c1)C(=O)O (stereo not given)	-15%	.	.	22µM*!	0%	?
Cc1cc(C2C(C#N)=C(N)Oc3n[nH]c(C)c32)c(C)s1 (stereo not given)	-7%	?	-6%	-22%	0%	-6
CC1=CC(=O)CC(C)(C)[C@]1(O)/C=C\C(C)=C\C(=O)O	6%[13.5 µM]	.	.	-4%	-1%[7.66 µM]	.
CN1CC=C2C(C#N)=C(N)C(C#N)(C#N)C(Cc3ccccc3)C2C1 (stereo not given)	?	-119*	-14%	?	0%	0
CN(C)c1ccc(N=Cc2nc(-c3ccccc3)oc2OC(=O)c2cccc(Cl)c2)cc1	13µM*	64	-9%	?	-5%	-12
Cc1cc(C)c(C#N)c(SCCS(=O)(=O)Cc2ccc(Cl)cc2)n1	5µM*	?	-1%	-17%	-6%	-3
CCOC(=O)CSC1=C(C#N)C(c2ccc(C)cc2)C2=C(CCCC2=O)N1 (stereo not given)	?	-13	0%	-25%	0%	12
O=C1CC(c2ccccc2F)c2cc3c(cc2N1)CCC3 (stereo not given)	0%	-9	?	-8%	0%	5
CC1=C(c2ccc(C)c(C)c2)S(=O)(=O)N(Cc2ccc(C(=O)NC(C)c3ccccc3)cc2)C1=O (stereo not given)	.	.	-5%[46 µM]	.	.	.
Cc1ccc2ncc3c(-c4ccccc4)nn(CC(=O)NC4CCCCC4)c3c2c1	.	.	9%[46 µM]	.	.	.
COc1nc(N(c2ccccc2)c2ccccc2)nc(-n2ccnc2)n1	1.4µM*	-29	?	-13%	-3%	-2
CCOc1ccc2nc(NS(=O)(=O)c3ccc4c(c3)n(C)c(=O)n4C)sc2c1	?	16	22%	25µM*	2%	-1
CCN(CC)CCCNC(=O)c1c(C)oc2ncnc(N3CCOCC3)c12	.	.	16%[46 µM]	.	.	.
COc1ccc(-c2cc3ccc(O)c(CN4CCOCC4)c3oc2=O)cc1OC	.	.	-4%[46 µM]	.	.	.
CN(N=O)C(=O)N[C@H]1C(O)OC(CO)[C@@H](O)[C@H]1O (stereo not given in full)	5%	.	.	-14%	0%	1
CC(C)N(C)C1CCN(S(=O)(=O)c2ccc3[nH]c(=O)ccc3c2)CC1	.	.	-15%[46 µM]	.	.	.
Cc1nc(NCCO)c2nnn(Cc3ccccc3F)c2n1	?	-93*	-3%	2%	2%	-4
O=C(COCc1cc(-c2cccs2)on1)Nc1ccc(OC(F)(F)F)cc1	.	.	10%[46 µM]	.	.	.
Cc1ccc(CCNC(=O)CN(C)S(=O)(=O)c2ccc3c(c2)c(=O)n(C)c(=O)n3C)cc1	13µM*	1	-2%	-15%	4%	5
CN(C)c1ccc(/C=N/c2cc(-c3ccccc3)nn2-c2ccccc2)cc1	7.9µM*	-1	-1%	-20%	-5%	1
CC(=O)OCC1OC(C#Cc2ccccc2)C=CC1OC(C)=O (stereo not given)	-10%[13.5 µM]	.	.	.	.	.
O=C(Nc1ccccc1C(F)(F)F)C1CC(=O)N(c2ccccc2F)C1 (stereo not given)	?	-81*	-8%	-6%	0%	14
Cc1ccc(CNC(=O)Cc2cccs2)cc1	5%	-3	8%	16µM*	-3%	1
SMILES	ALDH1A1 block	PNC inhibitor	LMNA splice mod	HPGD inh	Luc counter	IMPase cell inh
O=C(CSc1ccsc1[N+](=O)[O-])N1CCN(c2ccccc2)CC1	?	4	?	-3%	-1%	.
CCOC(=O)N(C)OC(=O)Nc1ccc(Cl)c(Cl)c1	4µM*	-1	13%	?	14%	0
CCOC(=O)Cn1c(=O)n(C2CCCCC2)c2nc(-c3ccccc3Cl)nc(C(N)=O)c21	.	.	5%[46 µM]	.	.	.
COc1ccccc1NC(=O)c1sc2nc(C)c(C(=O)Nc3ccc(C)cc3C)c(-c3cccs3)c2c1N	.	.	.	.	.	6
COc1ccc(OCc2nn3c(Cn4cnc5ccccc54)nnc3s2)cc1	22µM*	43	?	14µM*	-1%	11
CCC(=O)Nc1ccccc1C(=O)OCc1ccc(C(=O)c2ccccc2)cc1	?	4	10%	14µM*	-1%	5
O=C(Nc1cccc(Cl)c1)C1CCCN(c2nn3cc(-c4ccc(F)cc4)nc3s2)C1 (stereo not given)	.	.	4%[46 µM]	.	.	.
S=c1[nH]nc(COc2ccccc2)n1/N=C/C(Cl)=C/c1ccccc1	32µM*	40	?	25µM*	-5%	6
c1ccc(-c2ccc(-c3ccccn3)nn2)nc1	20µM*	-12	?	25µM*	10µM*	-3
O=C(N/N=C/c1ccc2c(c1)OCO2)c1ccccn1	4%	106	17%	-21%	10µM*	6
Cc1ccc(CCC(=O)Nc2nccs2)o1	?	44	13%	28µM*	-3%	-2
CSc1nc2nc3c(cc2c(=O)n1-c1cccc(C)c1)COC(C)(C)C3	3.5µM*	.	.	.	.	.
Cc1nnc(SCC(=O)N2CC(=O)Nc3ccccc32)n1C	6%	8	13%	-3%	-4%	5
Cc1ccc(C)o1	-5%	.	.	-7%	.	.
c1nc(NCCc2cnc[nH]2)c2[nH]cnc2n1	2%[13.5 µM]	.	.	-14%	1%[7.66 µM]	.
COc1ccc(-c2cc(C(=O)N3CCN(Cc4ccccc4)CC3)no2)cc1OC	?	?	-12%	-29%	0%	-2
CN(C)/C=C/C(=O)c1cccc(Cl)c1	?	-1	-15%	25µM*	-2%	9
CCC(C(=O)OCc1cc(=O)n2nc(C)sc2n1)c1ccccc1 (stereo not given)	.	.	2%[46 µM]	.	.	.
CN1CCN(c2ccccc2NC(=O)c2cccc([N+](=O)[O-])c2)CC1	7%	.	.	.	-2%	.
C/C(=C\c1ccccc1)CN1CCC(C(=O)N2CCC(C)CC2)CC1	35µM*	36	1%	-7%	-4%	7
CC(C)NC(=O)N1CC[C@@]2(CCCN(C(=O)c3cnccn3)C2)C1	13%	.	.	1%	-1%	.

Screens as filed in PubChem.
